# From the supplement of paper PMC12350171
# Counter-ions that a name gives are not always drawn. Unmarked numbers belong to inactive results.
# Columns and labels:
# Conditions in all cases: 20 µM
# [1] = tested on: Salmonella enterica typhimurium; test: growth AUC normalised to DMSO control (fraction of control); higher = less growth inhibition, active = hit call of the paper
# Outline: (§1)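 After two anaerobic passages, pathogens were added at a starting OD578 of 0.01 to pre-reduced mGAM plates holding compound at 20 μM with 1% DMSO; hemin and NAD were supplemented for Haemophilus parainfluenzae. Sealed with breathable membranes, plates were read at OD578 hourly for 24 h, in three biological replicates. The trapezoidal rule, applied up to the exponential-to-stationary transition, gave the growth-curve AUC, which was normalised to DMSO controls on the same plate.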
# Shigella flexneri = test: as above
# Outline: as §1
# Vibrio cholerae = test: as above
# Outline: as §1
# [2] = tested on: Yersinia pseudotuberculosis; test: as above
# Outline: as §1
# P. vulgatus RND KO = test: growth AUC normalised to DMSO control (median) (fraction of control); higher = less growth inhibition, active = hit call of the paper
# Outline: (§2)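 In 96-well plates of mGAM seeded at OD578 0.01, strains that had been passaged twice overnight without oxygen were exposed to approved-drug library compounds at 20 μM with 1% DMSO. Hourly OD578 readings were taken for 24 h in an anaerobic incubator. The trapezoidal-rule area under the curve, with curves truncated at entry into stationary phase, was expressed relative to same-plate vehicle wells as the median of three biological replicates.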
# P. vulgatus WT = test: as above
# Outline: as §2
# [3] = tested on: S. enterica typhimurium WT; test: as above
# Outline: as §2
# [4] = tested on: S. enterica typhimurium tolC KO; test: as above
# Outline: as §2
# 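Wherever growth AUC normalised to DMSO control (median) is given: active when median AUC fell below 0.1.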
Structure (SMILES),growth AUC normalised to DMSO control [1],growth AUC normalised to DMSO control (Shigella flexneri),growth AUC normalised to DMSO control (Vibrio cholerae),growth AUC normalised to DMSO control [2],growth AUC normalised to DMSO control (P. vulgatus RND KO),growth AUC normalised to DMSO control (P. vulgatus WT),growth AUC normalised to DMSO control [3],growth AUC normalised to DMSO control [4]
Cc1cn[nH]c1 [Fomepizole],0.996,0.992,0.977,0.996,0.978,0.985,0.993,0.997
C[N+](C)(C)CCOC(N)=O [Carbachol chloride],1.03,1.07,1.08,1.01,1.09,1.05,1.01,1.01
CCCCC1C(=O)N(c2ccccc2)N(c2ccccc2)C1=O [Phenylbutazone],1.01,0.991,0.973,1.01,1.03,1.07,1,0.964
"Cc1c(O)c(=O)n(-c2ccccc2)n1C [Antipyrine, 4-hydroxy]",1.01,1.07,1.01,1.03,1.01,1.06,1.01,1
NC[C@H]1O[C@H](O[C@H]2[C@H](O[C@@H]3O[C@H](CO)[C@@H](O)[C@H]3O)[C@@H](O)[C@H](N)C[C@@H]2N)[C@H](N)[C@@H](O)[C@@H]1O [Ribostamycin sulfate salt],0.981,0.918,0.974,0.995,0.988,0.986,0.98,0.99
COC(=O)C1=C(C)NC(C)=C(C(=O)OCCN(C)Cc2ccccc2)C1c1cccc([N+](=O)[O-])c1 (stereo not given) [Nicardipine hydrochloride],1,1.01,0.966,1,1.02,0.977,1.01,0.901
O=C(NCC1CCCCN1)c1cc(OCC(F)(F)F)ccc1OCC(F)(F)F (stereo not given) [Flecainide acetate],0.995,0.966,0.988,0.989,1,1.03,1,1
CN(C)CCOC(=O)C(c1ccccc1)C1(O)CCCC1 (stereo not given) [Cyclopentolate hydrochloride],1.02,1.01,1,1.02,0.98,0.993,0.999,1
COc1cccc2c1C(=O)c1c(O)c3c(c(O)c1C2=O)C[C@@](O)(C(=O)CO)C[C@@H]3O[C@H]1C[C@H](N)[C@H](O)[C@H](C)O1 [Doxorubicin hydrochloride],0.942 (active),0.932,0.998,0.906 (active),0.948,0.966,0.986,0.0132 (active)
Cc1cc(-n2c(=O)[nH]c(=O)n(C)c2=O)ccc1Oc1ccc(SC(F)(F)F)cc1 [Toltrazuril],1.01,0.995,1,1.01,,,,
CN[C@H](CC(C)C)C(=O)N[C@H]1C(=O)N[C@@H](CC(N)=O)C(=O)N[C@H]2C(=O)N[C@H]3C(=O)N[C@H](C(=O)N[C@H](C(=O)O)c4cc(O)cc(O)c4-c4cc3ccc4O)[C@H](O)c3ccc(c(Cl)c3)Oc3cc2cc(c3O[C@@H]2O[C@H](CO)[C@@H](O)[C@H](O)[C@H]2O[C@H]2C[C@](C)(N)[C@H](O)[C@H](C)O2)Oc2ccc(cc2Cl)[C@H]1O [Vancomycin hydrochloride],0.986,0.984,1.01,0.981,0.014 (active),0.0118 (active),0.996,0.996
CC1(C)S[C@@H]2[C@H](NC(=O)[C@H](N)c3ccc(O)cc3)C(=O)N2[C@H]1C(=O)O [Amoxicillin],0.00744 (active),0.0257 (active),0.68 (active),0.0346 (active),0.0144 (active),0.0118 (active),0.00737 (active),0.00653 (active)
Cc1ccc(C)c(OCCCC(C)(C)C(=O)O)c1 [Gemfibrozil],0.997,0.972,0.983,1,0.969,0.972,1,0.977
Cc1cc(C(C)(C)C)cc(C)c1CC1=NCCN1 [Xylometazoline hydrochloride],1.03,0.999,0.999,0.989,1.02,1.02,0.995,0.989
CCCCCCC[N+](CC)(CC)CCCCc1ccc(Cl)cc1 [Clofilium tosylate],1,0.99,1.02,1.02,0.973,0.859,1.01,0.541
CN(C)CCCN1c2ccccc2CCc2ccc(Cl)cc21 [Clomipramine hydrochloride],0.992,1,0.874,1.01,0.976,0.957,1.01,0.962
N=C(N)N1CCc2ccccc2C1 [Debrisoquin sulfate],0.995,0.975,1.01,1.01,1.02,1.01,1,1
COc1ccc2cc([C@@H](C)C(=O)O)ccc2c1 [(R) Naproxen sodium salt],1.02,1.08,1.06,1.03,1.06,1.07,1,1.02
CCC[C@@H]1C[C@@H](C(=O)N[C@@H]([C@H]2O[C@H](SC)[C@H](O)[C@@H](O)[C@H]2O)[C@H](C)Cl)N(C)C1 [Clindamycin hydrochloride],0.722 (active),0.648 (active),0.143 (active),0.0588 (active),0.0135 (active),0.0132 (active),0.835,0.437
CNNCc1ccc(C(=O)NC(C)C)cc1 [Procarbazine hydrochloride],1,1.02,1,0.992,1.06,1.05,1.01,1
C[C@]12C=CC(=O)C=C1CC[C@@H]1[C@@H]2C(=O)C[C@@]2(C)[C@H]1CC[C@]2(O)C(=O)CO [Prednisone],1.01,0.994,1,1.01,1.02,1.02,0.994,0.999
CO[C@@]1(NC(=O)C(C(=O)O)c2ccc(O)cc2)C(=O)N2C(C(=O)O)=C(CSc3nnnn3C)CO[C@@H]21 (stereo not given in full) [Moxalactam disodium salt],0.00566 (active),0.0488 (active),0.639 (active),0.149 (active),0.0332 (active),0.0488 (active),,
CC(C(=O)O)c1ccc(C(=O)c2ccccc2)s1 (stereo not given) [Tiaprofenic acid],1,1.01,0.978,1.01,1.02,1.05,1,0.992
"N[C@H]1CONC1=O [(S,-) Cycloserine]",1.01,1.03,1.04,1.04,0.897,0.954,0.997,0.996
Clc1ccc2c(c1)C(N1CCNCC1)=Nc1ccccc1O2 [Amoxapine],0.988,1.01,0.8 (active),1.01,0.795,0.759,1.01,0.972
CCOC(=O)/C=C(C)/C=C/C=C(C)/C=C/c1c(C)cc(OC)c(C)c1C [Etretinate],1.01,1.03,0.998,1,1.03,1.06,1,0.991
Nc1ccn([C@@H]2O[C@H](CO)[C@@H](O)C2(F)F)c(=O)n1 [Gemcitabine],1.01,1.04,1.01,1.03,1.01,1.02,0.983,
C[C@H]1O[C@@H](O[C@H]2[C@@H](O)C[C@H](O[C@H]3[C@@H](O)C[C@H](O[C@H]4CC[C@@]5(C)[C@H](CC[C@@H]6[C@@H]5C[C@@H](O)[C@]5(C)[C@@H](C7=CC(=O)OC7)CC[C@]65O)C4)O[C@@H]3C)O[C@@H]2C)C[C@H](O)[C@@H]1O [Digoxin],0.978,0.945,0.973,0.993,0.985,1.01,0.987,0.995
CC(C)[N+](C)(CCOC(=O)C1c2ccccc2Oc2ccccc21)C(C)C [Propantheline bromide],0.974,0.983,0.967,1,0.966,0.958,1,0.981
